Active and inactive are the calls of the source. Unless noted, no rule for the calls is given here.

Assay [1] can be described thus: compounds binding Alexa647 anti-His antibody – biochemical, small-molecule microarray, 635 nm fluorescence, artefact control for SMM control protein annotation, primary screen (AID 1128).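 Also: score merges feature fluorescence with signal-to-noise for each printed compound spot.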 The settings on record: higher = more signal.
Assay [2] relates to Human papillomavirus type 1a E7 protein (residues 1-88). Kind of assay: HPV1a E7 small-molecule binders, primary screen, biochemical, small-molecule microarray, residues 1-88, 635 nm (AID 1129). The settings on record: small-molecule microarray binding, fluorescence 635 nm; higher = more signal.
The target of assay [3] is Focal adhesion kinase 1 (Homo sapiens) (UniProt Q05397). Kind of assay: PTK2 protein binding on printed compound slides – biochemical, small-molecule microarray, 635/667 nm fluorescence, BSA, DTT, primary screen (AID 1130).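 Also: composite of spot emission at 667 nm and signal to noise over triplicate slides.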 The settings on record: 635 nm fluorescence, higher = more signal.
The test system of assay [4] is Fibrinogen (Alexa647-labelled). Kind of assay: Alexa647-fibrinogen binding to printed small molecules – biochemical, small-molecule microarray, 635/667 nm fluorescence, artefact control for SMM control-protein annotation, profiling panel (AID 1131).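 Also: z-score merges 667 nm fluorescence with per-spot signal-to-noise over triplicate slides.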 The conditions noted are these: fibrinogen-A647 binding fluorescence, higher = more signal.
Assay [5] deals with Follistatin (Homo sapiens) (UniProt P19883). Kind of assay: FST protein binding to printed compounds – biochemical, small-molecule microarray, 635/667 nm fluorescence, primary screen (AID 1132). The conditions noted are these: 635 nm fluorescence, higher = more signal.
For assay [6], the target named is Fibroblast growth factor 2 (Homo sapiens) (UniProt P09038). Kind of assay: basic fibroblast growth factor binding to printed compounds – biochemical, small-molecule microarray, 635/667 nm fluorescence, primary screen (AID 1133). The settings on record: FGF2, fluorescence 635/667, higher = more signal.
Assay [7] is described as follows: JC-1 mitochondrial potential readout, lung cancer cells – cell-based, A549, JC-1 fluorescence, basal, 24 h, 100 nL, profiling panel (AID 1138).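 Also: A549 lung adenocarcinoma cells under basal conditions with no added stimulus; test concentration not given here.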 The conditions noted are these: higher = more signal.
For another assay, the system named is Lefty1. Put plainly: Lefty1 protein binding to printed compounds – biochemical, small-molecule microarray, 635/667 nm fluorescence, primary screen (AID 1139). The settings on record: fluorescence 635/667, higher = more signal.
For assay [8], the system named is wheat germ agglutinin (Triticum aestivum), Alexa647-labelled. Put plainly: Alexa647-WGA lectin binding to printed small molecules – biochemical, small-molecule microarray, 635/667 nm fluorescence, artefact control for SMM control-protein annotation, profiling panel (AID 1140).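 Also: score merges 667 nm feature emission with signal to noise over triplicate slides.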 The conditions noted are these: WGA-A647 binding, 635 nm fluorescence, higher = more signal.

For assay [9], the target named is Luciferin 4-monooxygenase (Photinus pyralis) (UniProt P08659). Put plainly: inhibition of purified Photinus pyralis luciferase – biochemical, luminescence, purified enzyme, 2006 set, primary screen (AID 1141).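 Also: cell-free assay with purified firefly luciferase at 100 ng per well in PBS; test concentration not given here.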 The settings on record: purified firefly luciferase, SteadyGlo luminescence, 30 min; higher = more signal, called active from +8 up or from −8 down.
In assay [10] the test system is Wnt5a (protein binding on small-molecule microarray). Kind of assay: small molecules binding Wnt5a protein – biophysical, small-molecule microarray, 635/667 nm fluorescence, primary screen (AID 1142).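 Also: fluorescence read at 667 nm with signal to noise per printed feature.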 The conditions noted are these: 635 nm fluorescence, higher = more signal.
A short description of assay [11]: ATP-based viability of Huh7 replicon cells – cell-based, CellTiter-Glo luminescence, basal, 48 h, cytotoxicity control for HCV replication inhibitor project, primary screen (AID 1143).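 Also: Huh7 hepatoma cells carrying a hepatitis C replication reporter with no stimulus; test concentration not given here.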 The settings on record: higher = more signal, called active from +8 up or from −8 down.
A short description of assay [12]: Pseudomonas biofilm growth suppression – PAO1 strain, BacTiter-Glo luminescence, LB-PBS, primary screen (AID 1144). The settings on record: P. aeruginosa PAO1 biofilm, 12 h, higher = more signal.
Assay [13] in a line: basal CRE-LacZ reporter activity in PC12 – cell-based, unstimulated, primary screen (AID 1145). The conditions noted are these: no forskolin, luminescence, 4.5 h, higher = more signal, called active from +8 up or from −8 down.
Assay [14] in a line: forskolin-driven CRE-LacZ activity in PC12 – cell-based, CRE-LacZ reporter, forskolin-stimulated, primary screen (AID 1146).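 Also: PC12 cells with 6xCRE LacZ reporter stimulated by forskolin 10 µM; beta-galactosidase reporter signal reflecting CREB driven transcription.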 The settings on record: luminescence, 4.5 h, higher = more signal, called active from +8 up or from −8 down.
The target in assay [15] is Streptavidin (Streptomyces avidinii) (UniProt P22629). Kind of assay: compounds binding control protein streptavidin – biophysical, small-molecule microarray, 635/667 nm fluorescence, artefact control for SMM compound annotation, primary screen (AID 1147).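 Also: signal reflects streptavidin binding to arrayed compounds as a control protein.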 The settings on record: higher = more signal.
Assay [16] is described as follows: probe aInhba binding on compound microarray – biochemical, small-molecule microarray, 635/667 nm fluorescence, primary screen (AID 1148).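 Also: score merges 667nm spot fluorescence with signal-to-noise for antibody binding to printed compounds.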 The conditions noted are these: higher = more signal.
For assay [17], the target named is Torsin-1A (Homo sapiens) (UniProt O14656). Put plainly: TOR1A wild-type binding on microarray – cell lysate, small-molecule microarray, lysate, 635/667 nm, primary screen (AID 1149). The settings on record: COS7 hTOR1A-WT lysate, 635 nm fluorescence, higher = more signal.
For assay [18] the target is unchanged. Put plainly: torsin A mutant lysate binding on microarrays – cell lysate, small-molecule microarray, COS7 lysate, 635/667 nm fluorescence, primary screen (AID 1150).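 Also: score pools 667 nm emission and signal to noise measuring lysate protein binding.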 The conditions noted are these: COS7 hTOR1A mutant lysate, 635 nm fluorescence, higher = more signal.
The test system of assay [19] is Sonic hedgehog protein (Shh). Put plainly: Sonic hedgehog microarray binding compounds – biochemical, small-molecule microarray, 635/667 nm fluorescence, primary screen (AID 1151).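 Also: Shh protein binding to compounds spotted on small-molecule microarray slides; score combines spot fluorescence intensity with signal-to-noise across triplicate slides.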 The settings on record: 635 nm fluorescence, higher = more signal.

Chain of Focal adhesion kinase 1 (Homo sapiens) (Q05397 whole entry, looked up): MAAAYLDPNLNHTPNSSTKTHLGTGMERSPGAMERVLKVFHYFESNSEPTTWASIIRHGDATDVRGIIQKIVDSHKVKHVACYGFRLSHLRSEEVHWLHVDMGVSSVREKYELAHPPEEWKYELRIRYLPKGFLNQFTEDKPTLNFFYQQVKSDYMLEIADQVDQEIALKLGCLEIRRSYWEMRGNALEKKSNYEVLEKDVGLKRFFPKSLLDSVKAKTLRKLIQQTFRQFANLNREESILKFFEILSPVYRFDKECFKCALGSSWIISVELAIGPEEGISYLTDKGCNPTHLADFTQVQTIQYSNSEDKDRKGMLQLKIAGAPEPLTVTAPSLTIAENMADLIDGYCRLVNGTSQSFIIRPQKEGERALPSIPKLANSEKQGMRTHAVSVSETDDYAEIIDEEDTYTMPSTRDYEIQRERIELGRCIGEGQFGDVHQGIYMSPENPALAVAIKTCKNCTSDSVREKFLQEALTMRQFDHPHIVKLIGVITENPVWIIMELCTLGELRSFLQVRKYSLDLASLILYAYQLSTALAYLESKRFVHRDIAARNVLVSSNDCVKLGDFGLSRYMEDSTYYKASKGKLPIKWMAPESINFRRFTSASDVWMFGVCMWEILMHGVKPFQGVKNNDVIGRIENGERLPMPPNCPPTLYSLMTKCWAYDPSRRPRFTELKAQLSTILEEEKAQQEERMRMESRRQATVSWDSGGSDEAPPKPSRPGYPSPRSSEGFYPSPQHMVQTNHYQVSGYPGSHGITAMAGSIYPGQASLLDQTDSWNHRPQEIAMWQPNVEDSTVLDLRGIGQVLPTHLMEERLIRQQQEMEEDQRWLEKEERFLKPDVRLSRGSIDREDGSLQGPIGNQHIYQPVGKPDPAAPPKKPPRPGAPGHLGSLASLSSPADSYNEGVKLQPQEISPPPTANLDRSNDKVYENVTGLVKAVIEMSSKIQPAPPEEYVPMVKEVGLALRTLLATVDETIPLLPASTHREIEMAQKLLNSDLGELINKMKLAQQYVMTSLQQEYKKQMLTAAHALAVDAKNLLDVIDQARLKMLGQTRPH
Chain of Streptavidin (Streptomyces avidinii) (P22629 whole entry, looked up): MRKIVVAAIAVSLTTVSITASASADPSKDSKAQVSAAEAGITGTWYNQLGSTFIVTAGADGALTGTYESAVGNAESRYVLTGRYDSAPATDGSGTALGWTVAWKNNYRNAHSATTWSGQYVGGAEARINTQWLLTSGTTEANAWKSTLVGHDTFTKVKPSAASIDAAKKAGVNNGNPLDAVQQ
Chain of Fibroblast growth factor 2 (Homo sapiens) (P09038 whole entry, looked up): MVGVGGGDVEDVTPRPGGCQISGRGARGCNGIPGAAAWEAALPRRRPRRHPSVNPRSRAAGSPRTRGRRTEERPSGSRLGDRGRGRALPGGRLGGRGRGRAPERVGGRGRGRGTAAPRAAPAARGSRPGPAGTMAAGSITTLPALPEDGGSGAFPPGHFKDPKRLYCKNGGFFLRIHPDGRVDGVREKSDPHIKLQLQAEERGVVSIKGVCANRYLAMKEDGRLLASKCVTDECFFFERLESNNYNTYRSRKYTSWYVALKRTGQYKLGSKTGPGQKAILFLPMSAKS
Chain of Luciferin 4-monooxygenase (Photinus pyralis) (P08659 whole entry, looked up): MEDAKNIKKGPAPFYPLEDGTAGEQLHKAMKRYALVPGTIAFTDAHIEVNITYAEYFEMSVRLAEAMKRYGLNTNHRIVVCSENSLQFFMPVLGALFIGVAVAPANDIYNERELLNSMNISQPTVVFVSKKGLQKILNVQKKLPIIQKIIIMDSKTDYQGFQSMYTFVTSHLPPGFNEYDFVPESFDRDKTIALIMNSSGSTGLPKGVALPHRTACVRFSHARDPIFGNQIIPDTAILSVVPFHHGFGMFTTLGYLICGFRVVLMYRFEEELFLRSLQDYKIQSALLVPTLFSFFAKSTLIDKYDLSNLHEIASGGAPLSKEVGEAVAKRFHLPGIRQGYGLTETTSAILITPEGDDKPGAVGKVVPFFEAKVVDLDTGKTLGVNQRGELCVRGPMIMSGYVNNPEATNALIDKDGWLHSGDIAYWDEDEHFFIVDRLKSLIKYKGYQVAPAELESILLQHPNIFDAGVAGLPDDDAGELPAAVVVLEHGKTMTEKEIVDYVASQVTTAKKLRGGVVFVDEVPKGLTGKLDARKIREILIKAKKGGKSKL
Chain of Follistatin (Homo sapiens) (P19883 whole entry, looked up): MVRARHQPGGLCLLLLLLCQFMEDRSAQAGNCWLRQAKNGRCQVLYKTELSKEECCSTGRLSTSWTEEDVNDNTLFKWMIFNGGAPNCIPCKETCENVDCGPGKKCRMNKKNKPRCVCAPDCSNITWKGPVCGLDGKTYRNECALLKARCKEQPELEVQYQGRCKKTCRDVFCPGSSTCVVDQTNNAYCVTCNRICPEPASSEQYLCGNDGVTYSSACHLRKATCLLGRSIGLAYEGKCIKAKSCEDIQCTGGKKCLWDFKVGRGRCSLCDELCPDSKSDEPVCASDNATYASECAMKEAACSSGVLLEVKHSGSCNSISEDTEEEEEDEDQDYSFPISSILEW
Chain of Torsin-1A (Homo sapiens) (O14656 whole entry, looked up): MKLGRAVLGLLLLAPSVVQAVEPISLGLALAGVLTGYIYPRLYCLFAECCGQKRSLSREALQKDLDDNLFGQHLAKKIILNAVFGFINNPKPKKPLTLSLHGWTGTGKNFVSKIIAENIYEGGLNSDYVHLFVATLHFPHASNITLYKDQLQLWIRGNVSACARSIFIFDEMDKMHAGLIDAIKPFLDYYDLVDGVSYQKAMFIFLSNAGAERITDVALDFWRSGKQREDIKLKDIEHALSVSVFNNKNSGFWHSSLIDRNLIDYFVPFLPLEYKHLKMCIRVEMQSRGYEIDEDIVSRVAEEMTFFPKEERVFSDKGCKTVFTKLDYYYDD

For the compound `CC(C)CN1C(=O)[C@@]2(Cc3ccccc31)c1ccccc1C(=O)N(Cc1ccccc1C(F)(F)F)[C@H]2c1ccc(CO)cc1`, the composite z-score in assay [1] was -0.372; in assay [2], -1.18; in assay [3], -0.315; in [4], -0.921; in [5], -0.596; in assay [6] it was -0.425. The composite z-score is 0.636 in the assay on Lefty1; -0.0876 in assay [8]; -0.331 in assay [10]; -0.0961 in [15]; -0.182 in [16]; -2.38 with Torsin-1A (Homo sapiens) [17]. Further, the composite z-score is -0.727 with Torsin-1A (Homo sapiens) [18] and -0.875 in assay [19]. Also, the z-score was 0.39 in assay [7]; 1.11 (inactive) in assay [9]; -2.54 (inactive) in [11]; -1.53 (inactive) in assay [12]; 0.0655 (inactive) in assay [13]; -0.416 (inactive) in assay [14].
With `CN1C(=O)C2C=CC(C(O)c3c(F)cccc3Cl)N(Nc3ccccc3)C2C1=O` (stereo not given), the composite z-score is -0.0126 in [1]; -0.105 in assay [2]; 0.464 in [3]; 0.978 in [4]; 1.03 in [5]; -0.166 in assay [6]. Further, the composite z-score in the assay with Lefty1 is -0.309; in [8], 1.05; in assay [10] it was 0.438; in assay [15], 1.53; in [16], 0.0374; with Torsin-1A (Homo sapiens) [17] it was -0.353. Further, the composite z-score with Torsin-1A (Homo sapiens) [18] is -0.562; in assay [19], -0.206. The z-score was 1.14 in assay [7]; 0.565 (inactive) in assay [9]; 1.01 (inactive) in assay [11]; 0.402 (inactive) in [12]; 0.433 (inactive) in assay [13]; 0.928 (inactive) in assay [14].
On to `CC(=O)N1Cc2ccccc2C[C@]2(N=C(c3ccc(OCCCO)cc3)O[C@@H]2c2ccccc2)C1=O`, for which the composite z-score in assay [1] came to 2.62; in [2], 1.2; in assay [3], 0.552; in assay [4] it was 0.654; in [5], 0.743; in assay [6], 1.2. Further, the composite z-score amounted to 0.036 in the assay with Lefty1; 0.956 in [8]; 0.865 in assay [10]; 0.253 in assay [15]; 0.12 in [16]; 0.611 with Torsin-1A (Homo sapiens) [17]. The figures for the composite z-score (in the assay with Torsin-1A (Homo sapiens) [18]; in assay [19]) were 0.297 and 1.18, respectively. Also, the z-score in assay [7] is 0.638; in assay [9] it was -2 (inactive); in assay [11] it was -3.38 (inactive); in assay [12], -0.497 (inactive); in assay [13], 1.13 (inactive); in [14], 2.08 (inactive).
For the compound `CCCCC(=C=CC[C@@H](O)c1ccc(OCCO)cc1)C[C@@H](O)COCc1ccccc1`, the composite z-score was 0.0164 in assay [1]; -0.445 in assay [2]; -0.0498 in [3]; -1.01 in assay [4]; 1.31 in assay [5]; 0.567 in [6]. In addition, the composite z-score with Lefty1 was 0.973; in assay [8], 0.614; in assay [10], 0.511; in assay [15], -0.476; in assay [16], -0.203; in the assay with Torsin-1A (Homo sapiens) [17], 0.611. For the same compound, the values for the composite z-score (with Torsin-1A (Homo sapiens) [18]; in assay [19]) were 0.699 and 1.38, respectively. Further, the z-score in [7] is 1.72; in assay [9] it was -1.58 (inactive); in assay [11], -2.32 (inactive); in assay [12] it was -0.656 (inactive); in assay [13], 12.1 (active); in assay [14], -1.48 (inactive).
Take `CN(C)C(=O)[C@@]1(Cc2ccccc2N=[N+]=[N-])COC(c2ccc(OCCCO)cc2)=N1`: the composite z-score in [1] came to 0.869; in assay [2], 1.22; in [3] it was 0.947; in assay [4], 1; in assay [5], 1.32; in assay [6], 1.76. Moreover, the composite z-score is -0.349 with Lefty1; 0.51 in assay [8]; 0.932 in assay [10]; 0.726 in [15]; -0.0171 in assay [16]; 0.425 with Torsin-1A (Homo sapiens) [17]. Further, the composite z-score with Torsin-1A (Homo sapiens) [18] was 0.837; in [19], -0.215. Moreover, the z-score is 1.76 in assay [7]; -3.71 (inactive) in [9]; -2.68 (inactive) in assay [11]; 0.618 (inactive) in assay [12]; 0.942 (inactive) in assay [13]; 0.646 (inactive) in assay [14].

The values are drawn from PubChem BioAssay.
